Experiment [1] can be described thus: compound effects on lung adenocarcinoma cell viability – A549, calcein-AM fluorescence, 48 h, basal, profiling panel (AID 1162). Note: test concentration not given here. Conditions: higher = more signal.
The nature of experiment [2]: compound effects on differentiated 3T3-L1 adipocyte viability – cell-based, 3T3-L1 adipocytes, calcein-AM fluorescence, 48 h, basal, profiling panel (AID 1163). Note: test concentration not given here. The note with it: 3T3-L1 adipocytes viability, higher = more signal.
Experiment [3] is described as follows: compound effects on hepatocellular carcinoma cell viability – HepG2, calcein-AM fluorescence, 48 h, basal, profiling panel (AID 1164). Note: test concentration not given here. Conditions: higher = more signal.
A short description of experiment [4]: compound effects on multiple myeloma cell viability – MM1S, calcein-AM fluorescence, 48 h, basal, profiling panel (AID 1165). Note: test concentration not given here. Conditions: higher = more signal.
Experiment [5] is described as follows: calcein-AM signal in unstimulated myeloma cells – cell-based, calcein-AM fluorescence, 48 h, PK04 Diversity Set, profiling panel (AID 1166).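 Note: cells grown under basal conditions without added stimulus; test concentration not given here.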 Conditions: RPMI8226 myeloma viability, higher = more signal.
The nature of experiment [6]: JC-1 mitochondrial signal, unstimulated HepG2 cells – cell-based, JC-1 fluorescence, 24 h, 100 nL compound, profiling panel (AID 1167). Note: test concentration not given here. The note with it: HepG2 mitochondrial potential, higher = more signal.
Experiment [7] is described as follows: JC-1 mitochondrial signal, unstimulated adipocytes – cell-based, JC-1 fluorescence, 3T3-L1 adipocytes, 24 h, 100 nL compound, profiling panel (AID 1168). Note: test concentration not given here. Conditions: JC-1 mitochondrial fluorescence, higher = more signal, called active from +8 up or from −8 down.
The nature of experiment [8]: JC-1 mitochondrial signal, unstimulated myeloma cells – cell-based, JC-1 fluorescence, RPMI8226, 24 h, 100 nL compound, profiling panel (AID 1169). Note: test concentration not given here. The note with it: JC-1 mitochondrial potential fluorescence, higher = more signal.
Experiment [9] in a line: JC-1 mitochondrial signal, unstimulated MM1S myeloma – cell-based, JC-1 fluorescence, 24 h, 100 nL compound, profiling panel (AID 1170). Note: test concentration not given here. Conditions: MM1S mitochondrial potential, higher = more signal.
The nature of experiment [10]: resazurin metabolic signal in A549 cells – cell-based, resazurin fluorescence, 24 h, PK04 Diversity Set, profiling panel (AID 1171). Note: test concentration not given here. Conditions: A549 viability, higher = more signal, called active from +8 up or from −8 down. A general note: Alamar Blue is a resazurin reagent that responds to reducing activity.
A short description of experiment [11]: resazurin metabolic signal in HepG2 cells – cell-based, resazurin fluorescence, 24 h, PK04 Diversity Set, profiling panel (AID 1172). Note: test concentration not given here. The note with it: HepG2 viability, higher = more signal.
Experiment [12] is described as follows: budding yeast growth changes without added modifier – OD600, strain BY4716, 24 h, basal condition, primary screen (AID 1173). The note with it: S. cerevisiae BY4716 growth, OD600, 24 h; higher = more signal, called active from +8 up or from −8 down.
The nature of experiment [13]: viability profiling in MM1S myeloma cells – cell-based, resazurin fluorescence, basal, 24 h, PK04 Diversity Set, profiling panel (AID 1174). Note: test concentration not given here. The note with it: higher = more signal, called active from +8 up or from −8 down.
Experiment [14] concerns the target Dihydroorotate dehydrogenase (quinone), mitochondrial (Plasmodium falciparum (isolate 3D7)) (UniProt Q08210). Briefly: inhibition of P. falciparum DHODH – biochemical, C-terminal His tag, absorbance 600 nm, primary screen (AID 1175).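 Note: recombinant parasite enzyme with a five histidine tag at its C terminus; test concentration not given here.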 Conditions: PfDHODH enzyme, DCIP absorbance 600 nm; higher = more signal, called active from +8 up or from −8 down.
A short description of experiment [15]: inhibition of PAO1 biofilm formation – strain PAO1, LB-PBS medium, absorbance 600 nm, primary screen (AID 1176). Note: test concentration not given here. Conditions: P. aeruginosa PAO1 growth/biofilm, A600, 12 h; higher = more signal.
Experiment [16] can be described thus: growth modulation of vineyard yeast isolate – strain RM11-1a, OD600, basal, 24 h, primary screen (AID 1177).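 Note: cultures grown under basal conditions with no added stressor; test concentration not given here.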 Conditions: S. cerevisiae RM11-1a growth, OD600, 24 h; higher = more signal, called active from +8 up or from −8 down.
Experiment [17] is described as follows: growth of efflux-deficient E. coli DRC39 – strain DRC39, OD650, 24 h, E. coli filamentation inducers, primary screen (AID 1178).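 Note: growth measured as culture turbidity by optical density at 650 nm; test concentration not given here.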 Conditions: E. coli DRC39 acrAB, higher = more signal, called active from +8 up or from −8 down.
Experiment [18] is described as follows: growth of efflux-deficient E. coli DRC39 – strain DRC39, OD650, 48 h, E. coli filamentation inducers, primary screen (AID 1179).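 Note: screen aims at cell division blockers that make cells filament.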 Conditions: E. coli DRC39 delta-acrAB growth, higher = more signal, called active from +8 up or from −8 down.
Experiment [19] can be described thus: viability profiling in RPMI8226 myeloma cells – cell-based, resazurin fluorescence, basal, 24 h, PK04 Diversity Set, profiling panel (AID 1180).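 Note: RPMI8826 multiple myeloma cell line at 5000 cells per well; test concentration not given here.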 The note with it: higher = more signal.
Experiment [20] has as its target E3 ubiquitin-protein ligase XIAP (Homo sapiens) (UniProt P98170). Briefly: small molecules binding XIAP protein – biophysical, small-molecule microarray, fluorescence 635 nm, primary screen (AID 1181).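 Note: score merges 667 nm emission and signal to noise over triplicate slides.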 The note with it: higher = more signal.

SMILES strings stand for the structures. Active and inactive are the calls of the source. Unless noted, the rule behind the calls is not given here.

Sequence of Dihydroorotate dehydrogenase (quinone), mitochondrial (Plasmodium falciparum (isolate 3D7)) (Q08210 whole entry, looked up): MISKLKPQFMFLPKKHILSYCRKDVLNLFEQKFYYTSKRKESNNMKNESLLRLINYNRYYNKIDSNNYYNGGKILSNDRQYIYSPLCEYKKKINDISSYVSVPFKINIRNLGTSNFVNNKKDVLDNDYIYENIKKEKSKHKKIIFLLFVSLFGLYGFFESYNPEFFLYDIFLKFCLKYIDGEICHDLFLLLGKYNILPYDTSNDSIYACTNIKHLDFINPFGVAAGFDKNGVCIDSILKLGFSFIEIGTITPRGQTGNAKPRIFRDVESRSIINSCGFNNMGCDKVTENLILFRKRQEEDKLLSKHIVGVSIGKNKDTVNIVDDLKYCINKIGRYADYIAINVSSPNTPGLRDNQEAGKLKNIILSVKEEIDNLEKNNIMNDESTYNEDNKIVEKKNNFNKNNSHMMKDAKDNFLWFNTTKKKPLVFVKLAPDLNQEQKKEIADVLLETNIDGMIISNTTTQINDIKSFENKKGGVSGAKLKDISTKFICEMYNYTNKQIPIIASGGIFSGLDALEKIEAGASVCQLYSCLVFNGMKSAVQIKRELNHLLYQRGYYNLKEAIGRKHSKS
Sequence of E3 ubiquitin-protein ligase XIAP (Homo sapiens) (P98170 whole entry, looked up): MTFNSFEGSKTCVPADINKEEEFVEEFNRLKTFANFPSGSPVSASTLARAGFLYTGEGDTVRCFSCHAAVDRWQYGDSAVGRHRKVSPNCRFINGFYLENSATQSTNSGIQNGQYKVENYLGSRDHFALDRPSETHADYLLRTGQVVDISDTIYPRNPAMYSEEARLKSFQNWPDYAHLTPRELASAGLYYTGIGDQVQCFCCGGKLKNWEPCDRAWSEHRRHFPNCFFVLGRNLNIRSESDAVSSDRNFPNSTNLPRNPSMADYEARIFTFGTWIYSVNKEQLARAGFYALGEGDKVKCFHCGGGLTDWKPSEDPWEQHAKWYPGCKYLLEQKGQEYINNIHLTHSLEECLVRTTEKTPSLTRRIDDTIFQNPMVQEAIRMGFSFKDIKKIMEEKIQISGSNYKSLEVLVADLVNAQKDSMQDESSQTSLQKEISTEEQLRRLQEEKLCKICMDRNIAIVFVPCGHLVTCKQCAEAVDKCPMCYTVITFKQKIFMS

With `Cc1c(NC(=O)CC#N)c(=O)n(-c2ccccc2)n1C`, the z-score is 1.62 in [1]; 0.317 in [2]; 0.954 in [3]; 0.0823 in experiment [4]; 0.106 in [5]; 1.42 in [6]. Moreover, the z-score in [7] was 0.166 (inactive); in experiment [8], -0.128; in experiment [9], -0.63; in [10], 0.234 (inactive); in [11], 1.02; in [12], -0.267 (inactive). For the same molecule, the z-score is 1.07 (inactive) in experiment [13]; 0.531 (inactive) in experiment [15]; -1.25 (inactive) in experiment [16]; 1.37 (inactive) in experiment [17]; 1.47 (inactive) in experiment [18]; 0.526 in [19]. Further, the composite z-score in experiment [14] was -0.544 (inactive); in experiment [20] it was 0.0345.

With `CS(=O)(=O)CCOC(=O)C1=CC(c2ccc(CO)cc2)=CC(C2CC2)N(Cc2cc3c(cc2Br)OCO3)C=C1C(=O)OCCS(C)(=O)=O` (stereo not given), the z-score in experiment [1] is -0.261; in [2], -0.14; in experiment [3], 1.04; in [4], -2.68; in experiment [5], -2.41; in experiment [6], 2.99. Further, the z-score in [7] is 0.253 (inactive); in [8], -0.787; in experiment [9] it was -1.8; in experiment [10], -1.14 (inactive); in [11] it was -0.311; in experiment [12] it was -4.92 (inactive). The z-score in [13] is -2.7 (inactive); in experiment [15], 0.613 (inactive); in experiment [16], 0.478 (inactive); in experiment [17], 0.537 (inactive); in [18], -0.75 (inactive); in experiment [19], -2.19. In addition, the composite z-score was -0.735 (inactive) in experiment [14] and 0.14 in [20].

For the molecule `CC(=CC1CCCCC1)[C@@H](NC(=O)c1ccc(C(F)(F)F)cc1)c1ccc(-c2ccccc2)cc1`, the z-score in [1] is -0.165; in experiment [2], -0.791; in experiment [3] it was -0.839; in [4], -1.5; in [5], -2.06; in experiment [6], -2.33. The z-score in experiment [7] was -1.09 (inactive); in [8] it was -0.515; in experiment [9], -0.693; in experiment [10] it was 0.334 (inactive); in experiment [11], 0.0536; in experiment [12], 1.08 (inactive). Besides, the z-score in [13] is -0.549 (inactive); in [15] it was 1.31 (inactive); in [16] it was 0.088 (inactive); in experiment [17], -1.16 (inactive); in experiment [18], -0.822 (inactive); in experiment [19] it was -0.18. Also, the composite z-score in [14] was -0.468 (inactive); in [20], -0.115.

Turning to `O=C1C2C=CC(C(O)c3ccc(F)cc3)N(Nc3ccccc3)C2C(=O)N1c1ccccc1` (stereo not given), the z-score in experiment [1] was 0.257; in [2], -1.66; in experiment [3], -0.114; in [4], 0.561; in experiment [5] it was -0.149; in experiment [6], -1.58. In addition, the z-score in [7] is -0.0708 (inactive); in experiment [8] it was -0.0118; in experiment [9] it was -1.01; in experiment [10], -0.111 (inactive); in experiment [11], -1.24; in [12], -3.05 (inactive). The z-score in [13] was -1.33 (inactive); in [15], 0.888 (inactive); in experiment [16] it was 0.723 (inactive); in experiment [17], -0.811 (inactive); in experiment [18] it was 0.128 (inactive); in experiment [19], -0.535. The composite z-score in [14] was 0.485 (inactive); in experiment [20], -0.229.

As to `CC(C)Cc1ccc(CN2CC[C@@H](NS(=O)(=O)c3ccccc3)C2)cc1`, the z-score in experiment [1] was -0.977; in experiment [2], -0.568; in experiment [3], -1.63; in experiment [4] it was -3.18; in [5], -3.72; in [6], -1.13. For the same molecule, the z-score in experiment [7] is 0.787 (inactive); in [8], -0.414; in experiment [9], -2.29; in [10], -0.235 (inactive); in experiment [11], -0.788; in [12], -14.2 (active). Also, the z-score in experiment [13] is -1.73 (inactive); in experiment [15], -0.0126 (inactive); in [16] it was -1.21 (inactive); in experiment [17], -20.5 (active); in experiment [18], -19.9 (active); in experiment [19] it was -1.03. In addition, the values for the composite z-score in [14] and in [20] were -0.371 (inactive) and -0.178, respectively.

Regarding `COC(=O)c1ccc(C23CC2(C(NP(=O)(c2ccccc2)c2ccccc2)c2ccccc2)C3)cc1` (stereo not given), the z-score in experiment [1] was 0.766; in [2], 0.406; in experiment [3], 1.48; in experiment [4], -2.06; in experiment [5], -3.34; in experiment [6] it was 3.7. Further, the z-score in experiment [7] was 0.711 (inactive); in experiment [8], -0.369; in experiment [9], -1.45; in [10], -0.416 (inactive); in experiment [11], -0.402; in [12] it was -1.17 (inactive). For the same molecule, the z-score is -0.941 (inactive) in experiment [13]; 0.287 (inactive) in experiment [15]; -3.39 (inactive) in experiment [16]; -0.29 (inactive) in experiment [17]; -0.16 (inactive) in experiment [18]; -0.122 in experiment [19]. The composite z-score in [14] is -1.13 (inactive); in [20], -0.126.

Regarding `C=CCNC(=O)[C@H]1[C@@H]2C(=O)O[C@@H](c3ccccc3)[C@@H](c3ccccc3)N2[C@@H](c2ccc(O)cc2)[C@]12C(=O)N(C(=O)OCCOC)c1ccc(C#CCCO)cc12`, the z-score was 1.07 in [1]; 0.482 in experiment [2]; 0.802 in [3]; -0.0589 in [4]; 0.233 in [5]; 0.0998 in [6]. Besides, the z-score is 0.541 (inactive) in experiment [7]; -1.07 in experiment [8]; 0.45 in experiment [9]; -0.319 (inactive) in [10]; -0.37 in experiment [11]; -0.385 (inactive) in experiment [12]. The z-score in experiment [13] is 0.695 (inactive); in experiment [15] it was 0.104 (inactive); in experiment [16], 0.681 (inactive); in [17], 0.261 (inactive); in experiment [18] it was 0.69 (inactive); in experiment [19], 0.665. Also, the composite z-score is 1.12 (inactive) in experiment [14] and -0.272 in [20].

Regarding `COCCOC(=O)N1C(=O)[C@@]2(c3cc(C#CCC(C(=O)OC)C(=O)OC)ccc31)[C@H](c1ccccc1OCCO)N1[C@H](c3ccccc3)[C@H](c3ccccc3)OC(=O)[C@H]1[C@@H]2C(N)=O`, the z-score in [1] was 0.597; in experiment [2], 0.0915; in [3], -1.58; in [4], -3.4; in [5], -4.17; in [6], -0.603. The z-score in experiment [7] is 1.69 (inactive); in experiment [8], -0.986; in experiment [9], -1.84; in experiment [10], -0.212 (inactive); in experiment [11] it was -0.592; in [12], 0.9 (inactive). The z-score in experiment [13] was -9.3 (active); in experiment [15], 0.774 (inactive); in [16], 1.97 (inactive); in [17], 0.116 (inactive); in [18], 0.857 (inactive); in experiment [19], -7.24. Also, the values for the composite z-score in experiment [14] and in experiment [20] were 0.47 (inactive) and -0.0874, respectively.

For `CS(=O)(=O)CCOC(=O)C1=CC(CCCO)=CC(c2cccs2)N(Cc2cc3c(cc2Br)OCO3)C=C1C(=O)OCCS(C)(=O)=O` (stereo not given), the z-score is 1.55 in [1]; 0.46 in experiment [2]; 0.392 in experiment [3]; -0.121 in [4]; 0.377 in experiment [5]; 1.09 in experiment [6]. Besides, the z-score in experiment [7] is 0.252 (inactive); in experiment [8], -0.308; in [9] it was -0.579; in experiment [10], 0.885 (inactive); in experiment [11], 1.13; in experiment [12] it was -2.65 (inactive). In addition, the z-score in experiment [13] is 0.209 (inactive); in experiment [15] it was 0.142 (inactive); in [16], 0.379 (inactive); in experiment [17], 0.571 (inactive); in experiment [18], 0.503 (inactive); in experiment [19], 0.0578. Also, the composite z-score in experiment [14] was 0.359 (inactive); in [20], 0.122.

These data come from PubChem BioAssay.
